Experimental data from article PMC4336329 (PLoS ONE, 2015).
About 14,000 (4.5%) of roughly 310,000 compounds showed an effect of 50% or more. Effects have a minus sign here. For the sample, strong results were picked, then their nearest neighbours and some compounds at random.

Each compound was assayed against human ether-à-go-go-related gene (hERG) potassium channel (human, UniProt Q12809) (assay: primary screen, population patch clamp on CHO cells stably expressing hERG; higher = less effect of the substance).
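Note: peak tail current of the secondary pulse compared with the same well before compound.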

human ether-à-go-go-related gene (hERG) potassium channel, sequence (Q12809 whole entry, looked up): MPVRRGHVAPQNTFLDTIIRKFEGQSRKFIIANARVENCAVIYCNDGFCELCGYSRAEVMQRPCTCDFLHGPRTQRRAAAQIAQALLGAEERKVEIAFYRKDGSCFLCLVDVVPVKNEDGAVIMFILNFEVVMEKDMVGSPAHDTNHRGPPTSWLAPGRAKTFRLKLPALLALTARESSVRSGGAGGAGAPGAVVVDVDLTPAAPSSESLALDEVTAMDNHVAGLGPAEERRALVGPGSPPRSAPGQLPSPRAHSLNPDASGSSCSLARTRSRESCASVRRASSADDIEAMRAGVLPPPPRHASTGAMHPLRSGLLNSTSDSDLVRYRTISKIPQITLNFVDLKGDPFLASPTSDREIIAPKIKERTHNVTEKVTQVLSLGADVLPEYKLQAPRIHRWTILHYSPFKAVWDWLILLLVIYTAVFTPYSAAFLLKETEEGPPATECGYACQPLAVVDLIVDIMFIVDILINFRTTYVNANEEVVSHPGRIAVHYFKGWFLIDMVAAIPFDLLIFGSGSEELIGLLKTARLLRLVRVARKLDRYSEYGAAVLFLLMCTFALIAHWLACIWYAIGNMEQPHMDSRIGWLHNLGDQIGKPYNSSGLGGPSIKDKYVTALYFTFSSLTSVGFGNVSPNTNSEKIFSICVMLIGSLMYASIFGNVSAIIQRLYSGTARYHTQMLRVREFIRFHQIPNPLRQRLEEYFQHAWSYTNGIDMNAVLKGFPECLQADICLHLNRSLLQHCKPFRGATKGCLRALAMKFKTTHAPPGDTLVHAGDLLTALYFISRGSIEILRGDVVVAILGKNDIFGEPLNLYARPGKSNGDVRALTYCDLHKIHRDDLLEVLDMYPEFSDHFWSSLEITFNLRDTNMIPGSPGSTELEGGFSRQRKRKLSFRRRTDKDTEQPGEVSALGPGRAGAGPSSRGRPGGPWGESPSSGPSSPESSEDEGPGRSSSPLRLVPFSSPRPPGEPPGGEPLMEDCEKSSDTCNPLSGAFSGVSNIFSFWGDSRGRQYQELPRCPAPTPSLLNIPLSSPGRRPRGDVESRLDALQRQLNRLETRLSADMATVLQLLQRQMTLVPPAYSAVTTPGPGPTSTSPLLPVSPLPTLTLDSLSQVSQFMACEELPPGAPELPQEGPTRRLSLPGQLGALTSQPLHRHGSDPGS

SMILES	hERG current change (%, negative = inhibition) at 10uM
C#CCNC(=O)C1CCN(c2cc(C)nc(-c3ccccc3)n2)CC1	-40.7%
O=C(CSc1ccc2nnc(CCNC(=O)c3ccccc3)n2n1)NCc1ccccc1	-8.24%
CN(CC(=O)N1CCN(c2ccccn2)CC1)S(=O)(=O)c1cccc2nsnc12	-23.6%
CCCCCOc1ccc(NC(=O)C(=O)NCC2CCCN2CC)cc1 (stereo not shown)	-77.9%
O=C(c1ccccc1)N1N=C(c2ccccc2O)CC1c1ccccc1 (stereo not shown)	6.88%
O=C(Nc1cccc(-n2cnnn2)c1)c1ccco1	-0.205%
CCOc1cc(NC(=O)CC(C)C)c(OCC)cc1NC(=O)CCn1nnc2ccccc21	10.1%
O=C(c1ccc(Cl)c(S(=O)(=O)NCc2ccco2)c1)N1CCN(c2ccc(F)cc2)CC1	-70.3%
N#CCc1ccccc1C(=O)OCC(=O)N(Cc1ccccc1)Cc1ccccc1	-52.1%
CC(C)C(=O)N1CCN(c2ccc(NC(=O)c3cccs3)cc2Cl)CC1	-14.7%
CC(C)N1CCc2c(sc(NC(=O)c3ccco3)c2C(N)=O)C1.Cl	-6.82%
COCCNC(=O)c1c(NC(=O)c2ccco2)n(Cc2ccccc2)c2nc3ccccc3nc12	-16.9%
O=c1cc(CSc2ccccc2)[nH]c2ccccc12	8.17%
c1ccc(CNc2nc(-c3cccnc3)nc3ccccc23)cc1	-23.4%
Cc1ccc(NS(=O)(=O)c2ccc(C(=O)N3CCCCCC3)cc2)cc1	-8.38%
Cc1ccc2nc(Cl)c3cc(C(=O)NCCCN4CCCC4)sc3c2c1	-10.3%
Cc1nc2ccccc2n1CCOc1ccccc1	6.17%
O=C(CNC(=O)c1ccc(Br)o1)NNC(=O)c1ccccc1O	-2.55%
Cc1ccc(NC(=O)c2ccc(Cl)c(S(=O)(=O)N3CCCC3)c2)nc1	-8.97%
O=C1N=C(N2CCOCC2)S/C1=C\c1ccc(OS(=O)(=O)c2ccccc2)cc1	-49.8%
O=c1cc2c(nn1Cc1ccc(F)cc1)-c1ccccc1CC2	-61.3%
CN(CC(O)COC(c1ccccc1)c1ccccc1)C1CCCCC1 (stereo not shown)	-68.4%

SMILES	hERG current change (%, negative = inhibition) at 10uM
Cc1cc(S(=O)(=O)Nc2cccc(C(=O)O)c2)c(C)c(S(=O)(=O)c2ccc(Cl)cc2)c1	18.8%
O=C(NCCN1CCOCC1)c1sc2ccccc2c1Cl	-6.21%
C=CCNc1cnn(-c2ccc(C)cc2)c(=O)c1Sc1ccc(C)cc1	-79.4%
O=C(c1ccccc1)N1CCC(CC2CC(c3cccc(Br)c3)=NO2)(C(=O)NCC2CCCCC2)CC1 (stereo not shown)	-1.49%
O=C1Nc2ccccc2/C1=C/c1ccccc1F	26.3%
Cc1nc2sc(C(c3cccs3)N3CCN(Cc4ccccc4)CC3)c(O)n2n1 (stereo not shown)	-81.2%
CCC1CCCCN1CCCNC(=O)C1CCCN(c2nn3c(=O)cc(C)nc3s2)C1 (stereo not shown)	12.2%
CCCCCCCNC(=O)C1(CC2CC(c3cccc(Br)c3)=NO2)CCN(C(=O)CCCCCBr)CC1 (stereo not shown)	-82.7%
COc1ccc(S(=O)(=O)N(CC(N)=O)C2CCCCC2)cc1Cl	4.39%
O=C(CSc1ncn[nH]1)NC12CC3CC(CC(C3)C1)C2	-5.91%
O=C(CSc1nc(-c2ccccc2)nc2ccc(F)cc12)Nc1cccc(C(=O)O)c1	2.54%
CCOc1cc(S(=O)(=O)Nc2ccc(Cl)cn2)ccc1Cl	5.67%
COC(=O)C1=C(c2ccccc2)C[C@@H]2CC[C@H]1N2C(=O)NCCCOC(C)C	0.331%
CN(CC(=O)Nc1ccccc1Cl)C(=O)c1ccc(COc2ccccc2)cc1	-12.9%
C=CCN1C=C2C(=O)C(C)(OC(=O)CCc3ccccc3)C(=O)C=C2C=C1c1ccc(C#N)cc1 (stereo not shown)	-28.8%
COc1ccc(C(=O)N2CCN(c3ccccc3Cl)CC2)cc1S(=O)(=O)NC1CC1	-32.7%
COc1ccccc1N1C(=O)c2cccc3c(N(C)CCO)ccc(c23)C1=O	5.75%
Cc1cc(Nc2cccc([N+](=O)[O-])c2)c2cccc(C)c2n1.Cl	-77.3%
Cn1c(SCC(=O)OC2CCCCC2)nnc1-c1ccc2c(c1)OCO2	-19.7%
CCCC(=O)c1ccc(N2CCN(C(=O)c3ccccc3Br)CC2)c(F)c1	-23.7%
COc1ccc(CC(=O)Nc2cc(Cl)ccc2O)cc1	-1.45%
